Assay outcomes (PubChem BioAssay)
HEK293 tox – cytotoxic in the GLP-1 receptor inverse agonist counter-screen | HEK293 cAMP-luciferase reporter cells, luminescence, 24 h | Potency, µM (top dose mostly 38.3 µM), inactives show at the top dose activity change, negative = inhibition, hits mostly inhibitors | hit rate 0.13% among 410,000;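 note: loss of luciferase light is scored as toxicity; % is set by controls: 0 for no effect and ±100 for the full control effect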
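Luminescence readout: signal drop marks cytotoxicity. Plated cells grew 12 h at 37 °C, 5% CO2, received 23 nL compound for 24 h, then got luciferase reagent, read after 12 min at RT.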
BRCA1 expr up – activators of BRCA1 expression. AID 624202. Potency, µM (highest dose often 46.1 µM), for the others: at the highest dose activation, usual class: activators. hit rate 1.1% among 380,000. MCF7-BRCA1-FFLuc reporter, luminescence, 48 h; response scale: scaled: vehicle 0%, 10 µM genistein 100%; note: nearly all actives have a fitted effect of over 80% in size
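First, MCF7-BRCA1-FFLuc cells (2000/well) attach for 2 h; next, compounds are pin-added and incubated 48 h at 37 °C; finally, luciferase reagent is added and luminescence read after 15 min.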
GLP1R inv ag – GLP-1 receptor (human) inverse agonism; P43220; HEK293 GLP-1R CRE-luciferase, luminescence, 24 h; GLP-1R form is constitutively active; hit rate 1.6% among 410,000; Potency, µM (series often up to 38.3 µM), for inactives: at the top dose activity change, negative = inhibition, most hits filed as inhibitors; note: % is set by controls: 0 for no effect and ±100 for the full control effect; nearly all actives have a fitted effect of over 55% in size
Target sequence (P43220 whole entry, looked up): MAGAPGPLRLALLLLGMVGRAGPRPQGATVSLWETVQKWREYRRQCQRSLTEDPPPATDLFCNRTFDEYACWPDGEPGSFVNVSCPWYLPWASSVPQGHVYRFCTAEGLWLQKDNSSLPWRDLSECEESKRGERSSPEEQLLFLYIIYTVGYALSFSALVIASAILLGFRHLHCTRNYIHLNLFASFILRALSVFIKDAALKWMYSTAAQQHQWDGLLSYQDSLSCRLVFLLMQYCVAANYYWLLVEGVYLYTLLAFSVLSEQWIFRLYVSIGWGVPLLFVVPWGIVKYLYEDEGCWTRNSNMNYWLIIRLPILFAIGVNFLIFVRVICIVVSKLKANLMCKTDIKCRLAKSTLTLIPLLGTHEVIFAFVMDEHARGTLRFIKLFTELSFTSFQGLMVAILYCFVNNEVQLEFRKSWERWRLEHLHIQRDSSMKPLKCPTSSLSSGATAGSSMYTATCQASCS
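HEK293 cells stably co-expressing constitutively active GLP-1R and a cAMP-responsive luciferase reporter were seeded in DMEM with 10% Nu serum, given compounds after 12 h, and incubated 24 h at 37 deg C. Luminescence was then read.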
GLP-1R agonist – GLP-1 receptor (human) agonism; HEK293 GLP-1R CRE-luciferase, luminescence, 4-6 h; cells express a hypersensitive GLP-1R form; P43220; Potency, µM (doses to about 45.6 µM), for inactives: at the top dose activation, usual class: activators; hit rate 0.007% among 380,000; note: % of control where 0% means no effect
Mito fusion yeast – blocks mitochondrial division or promotes mitochondrial fusion. S. cerevisiae fusion-defective mutant growth rescue, CellTiterGlo 48 h. hit rate 0.23% among 320,000. Potency, µM (highest dose often 46.1 µM), for the others: at the top dose growth rescue (activation), hits mostly activators; note: % of control where 0% means no effect; nearly all actives have a fitted effect of over 45% in size
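Temperature-sensitive fusion-defective S. cerevisiae (e.g. fzo1-1, mgm1-5) were grown with compound in YPEG medium (3% ethanol, 3% glycerol) for 48 hours at 37C. Growth rescue was measured as viability by CellTiterGlo luminescence after 10 minutes at ambient.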
* hit, by the source's call. Most compounds without a hit are left out; they make up all but 2.8% or so of the library. Calls come from the whole dose curve; as a rule, active = well fitted curve in the direction sought with a large enough effect; inconclusive = small, poorly fitted or top-dose-only effect, or another doubt; inactive = no such curve, though single readings can be large; an effect the other way counts as inactive or inconclusive. Potency is the fitted concentration of half-maximal effect.

Results for OCC1(Cc2ccc(Cl)cc2)CCN(Cc2ccc(Oc3ncccn3)cc2)CC1 ?
HEK293 tox: -10%; BRCA1 expr up: 1%; GLP1R inv ag: 10µM*; GLP-1R agonist: 3%; Mito fusion yeast: -1%

What do the screens show for `CCCCCCOc1ccc(/C(N)=N/O)cc1`?
HEK293 tox: 16%; BRCA1 expr up: 7.1µM*; GLP1R inv ag: 10%; GLP-1R agonist: 14%; Mito fusion yeast: 10%

Results for Brc1ccc(/C=N/Nc2ccccc2)cc1 ?
HEK293 tox: 0%; BRCA1 expr up: 63%; GLP1R inv ag: 4.5µM*; GLP-1R agonist: 1%; Mito fusion yeast: 15%

What do the screens show for `O=C(Nc1ccccc1)N1CCCN(c2ccc(C(F)(F)F)cc2[N+](=O)[O-])CC1`?
HEK293 tox: 0%; BRCA1 expr up: -6%; GLP1R inv ag: 7.9µM*; GLP-1R agonist: 3%; Mito fusion yeast: -1%

Results for CC(C)c1ccc(/C=C/c2[nH]c(=O)[nH]c(=O)c2[N+](=O)[O-])cc1 ?
HEK293 tox: -26%; BRCA1 expr up: -40%; GLP1R inv ag: inconclusive; GLP-1R agonist: 0%; Mito fusion yeast: -3%

Results for COc1ccc(NC(=O)c2coc3ccccc23)cc1OC ?
HEK293 tox: -5%; BRCA1 expr up: 10µM*; GLP1R inv ag: 12%; GLP-1R agonist: 16%; Mito fusion yeast: 1%

Results for CC1CCCCN1C(=O)CSc1nnc(-c2cccc(Cl)c2)o1 (configuration not stated) ?
HEK293 tox: 0%; GLP1R inv ag: 1%

What do the screens show for `Cc1nn(-c2ccc(Cl)nn2)c(=O)c2ccccc12`?
HEK293 tox: -5%; BRCA1 expr up: 11µM*; GLP1R inv ag: -2%; GLP-1R agonist: 6%; Mito fusion yeast: -7%

How did Cc1ccc(-c2csc(N(CCO)CCCn3c(C(F)(F)F)nc4cc(C(F)(F)F)ccc43)n2)cc1 do in these assays?
HEK293 tox: 2%; BRCA1 expr up: -62%; GLP1R inv ag: inconclusive; GLP-1R agonist: -6%; Mito fusion yeast: 0%

Results for Cn1nnnc1SCC(=O)Nc1ccc(Cl)c(S(=O)(=O)N2CCOCC2)c1 ?
HEK293 tox: -3%; BRCA1 expr up: -6%; GLP1R inv ag: 0%; GLP-1R agonist: -2%; Mito fusion yeast: 4%

How did O=C(NCc1ccc(F)c(F)c1)C1CCC(=O)N(CCc2ccccc2)C1 (configuration not stated) do in these assays?
HEK293 tox: 9%; BRCA1 expr up: 1%; GLP1R inv ag: 1%; GLP-1R agonist: -6%; Mito fusion yeast: 2%

How did Cc1ccc(NC(=O)NCc2ccccn2)cc1Cl do in these assays?
HEK293 tox: 17%; BRCA1 expr up: 34%; GLP1R inv ag: -1%; GLP-1R agonist: -3%; Mito fusion yeast: -5%

Results for CCC1C/C(=C\c2cccnc2)C(=O)/C(=C/c2cccnc2)C1 (configuration not stated) ?
HEK293 tox: inconclusive; BRCA1 expr up: -93%; GLP1R inv ag: 3.5µM*; GLP-1R agonist: -42%; Mito fusion yeast: -2%

Results for O=C(CCNS(=O)(=O)c1ccc(OC(F)(F)F)cc1)Nc1cccc(S(=O)(=O)N2CCCC2)c1 ?
HEK293 tox: 4%; BRCA1 expr up: -28%; GLP1R inv ag: 10µM*; GLP-1R agonist: -3%

What do the screens show for `Cc1ccc(S(=O)(=O)N2CCN(C)CC2)cc1C`?
HEK293 tox: 5%; BRCA1 expr up: 2%; GLP1R inv ag: 6%; GLP-1R agonist: -2%; Mito fusion yeast: -1%

What do the screens show for `CCOC(=O)c1ccccc1Oc1c(F)c(F)nc(NCCO)c1F`?
HEK293 tox: -15%; BRCA1 expr up: 8%; GLP1R inv ag: -6%; GLP-1R agonist: 1%; Mito fusion yeast: 8%

What do the screens show for `Cc1cccc(CN2C(=O)N/C(=C/c3ccc(C)s3)C2=O)c1`?
HEK293 tox: -5%; BRCA1 expr up: -47%; GLP1R inv ag: inconclusive; GLP-1R agonist: -9%; Mito fusion yeast: 2%

Results for COc1cc(/C=N/NC(=O)CC(=O)NC2CCCCC2)ccc1O ?
HEK293 tox: -13%; BRCA1 expr up: -12%; GLP1R inv ag: 19%; GLP-1R agonist: 13%; Mito fusion yeast: -14%
